Results: article PMC9911399, “Two distinct binding modes provide the RNA-binding protein RbFox with extraordinary sequence specificity”
Substitutions are numbered along the chain they refer to; changes in the protein carry UniProt numbers. Whole data set: some 16,000 sequences, median “ka relative to ugcaugu” near 0.0091, cut for the highest 2% near 0.032. This is one part of a sample in which the highest values are shown more often than they occur.

T1: RBFOX1 RRM (Homo sapiens, UniProt Q9NWB1 109-208)
T1 sequence: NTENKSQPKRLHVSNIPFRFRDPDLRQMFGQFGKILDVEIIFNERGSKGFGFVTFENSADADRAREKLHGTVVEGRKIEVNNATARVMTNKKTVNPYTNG

B1: GGGCCCU (DNA:RNA)
RNA: GGGAGACCGGAAUUCAGAUUGUCCGGGCCCUUUAAAUCCCGUCGUAGCCACCA
DNA 1: CAATCTGAATTCCGGTCTCCC
DNA 2: TGGTGGCTACGACGGGATT
B2: GGGGGCC (DNA:RNA)
RNA: B1 RNA with C28G, C29G, U31C
DNA 1: CAATCTGAATTCCGGTCTCCC
DNA 2: TGGTGGCTACGACGGGATT
B3: CGGGCCC (DNA:RNA)
RNA: B1 RNA with G25C, C28G, U31C
DNA 1: CAATCTGAATTCCGGTCTCCC
DNA 2: TGGTGGCTACGACGGGATT
B4: CGGCCUG (DNA:RNA)
RNA: B1 RNA with G25C, C30U, U31G
DNA 1: CAATCTGAATTCCGGTCTCCC
DNA 2: TGGTGGCTACGACGGGATT
B5: GGGCCUG (DNA:RNA)
RNA: B1 RNA with C30U, U31G
DNA 1: CAATCTGAATTCCGGTCTCCC
DNA 2: TGGTGGCTACGACGGGATT
B6: CGGGCCG (DNA:RNA)
RNA: B1 RNA with G25C, C28G, U31G
DNA 1: CAATCTGAATTCCGGTCTCCC
DNA 2: TGGTGGCTACGACGGGATT
B7: GGGGCCC (DNA:RNA)
RNA: B1 RNA with C28G, U31C
DNA 1: CAATCTGAATTCCGGTCTCCC
DNA 2: TGGTGGCTACGACGGGATT
B8: GGGCCGU (DNA:RNA)
RNA: B1 RNA with C30G
DNA 1: CAATCTGAATTCCGGTCTCCC
DNA 2: TGGTGGCTACGACGGGATT
B9: GGGGCCG (DNA:RNA)
RNA: B1 RNA with C28G, U31G
DNA 1: CAATCTGAATTCCGGTCTCCC
DNA 2: TGGTGGCTACGACGGGATT
B10: CACCUAU (DNA:RNA)
RNA: B1 RNA with G25C, G26A, G27C, C29U, C30A
DNA 1: CAATCTGAATTCCGGTCTCCC
DNA 2: TGGTGGCTACGACGGGATT
B11: AAGUACA (DNA:RNA)
RNA: B1 RNA with G25A, G26A, C28U, C29A, U31A
DNA 1: CAATCTGAATTCCGGTCTCCC
DNA 2: TGGTGGCTACGACGGGATT
B12: UGCGGAA (DNA:RNA)
RNA: B1 RNA with G25U, G27C, C28G, C29G, C30A, U31A
DNA 1: CAATCTGAATTCCGGTCTCCC
DNA 2: TGGTGGCTACGACGGGATT
B13: UCAUCGU (DNA:RNA)
RNA: B1 RNA with G25U, G26C, G27A, C28U, C30G
DNA 1: CAATCTGAATTCCGGTCTCCC
DNA 2: TGGTGGCTACGACGGGATT
B14: AUAAGUU (DNA:RNA)
RNA: B1 RNA with G25A, G26U, G27A, C28A, C29G, C30U
DNA 1: CAATCTGAATTCCGGTCTCCC
DNA 2: TGGTGGCTACGACGGGATT
B15: UGAGCCA (DNA:RNA)
RNA: B1 RNA with G25U, G27A, C28G, U31A
DNA 1: CAATCTGAATTCCGGTCTCCC
DNA 2: TGGTGGCTACGACGGGATT
B16: ACAUCCA (DNA:RNA)
RNA: B1 RNA with G25A, G26C, G27A, C28U, U31A
DNA 1: CAATCTGAATTCCGGTCTCCC
DNA 2: TGGTGGCTACGACGGGATT
B17: UUUGAUA (DNA:RNA)
RNA: GGGAGACCGGAAUUCAGAUUGUCCUUUGAUAUUAAAUCCCGUCGUAGCCACCA
DNA 1: CAATCTGAATTCCGGTCTCCC
DNA 2: TGGTGGCTACGACGGGATT
B18: UGGACUG (DNA:RNA)
RNA: B1 RNA with G25U, C28A, C30U, U31G
DNA 1: CAATCTGAATTCCGGTCTCCC
DNA 2: TGGTGGCTACGACGGGATT
B19: UGUGGAC (DNA:RNA)
RNA: B17 RNA with U26G, A29G, U30A, A31C
DNA 1: CAATCTGAATTCCGGTCTCCC
DNA 2: TGGTGGCTACGACGGGATT
B20: CGGACUG (DNA:RNA)
RNA: B1 RNA with G25C, C28A, C30U, U31G
DNA 1: CAATCTGAATTCCGGTCTCCC
DNA 2: TGGTGGCTACGACGGGATT
B21: CAGACUG (DNA:RNA)
RNA: B1 RNA with G25C, G26A, C28A, C30U, U31G
DNA 1: CAATCTGAATTCCGGTCTCCC
DNA 2: TGGTGGCTACGACGGGATT
B22: AGGACUG (DNA:RNA)
RNA: B1 RNA with G25A, C28A, C30U, U31G
DNA 1: CAATCTGAATTCCGGTCTCCC
DNA 2: TGGTGGCTACGACGGGATT
B23: GGGACCG (DNA:RNA)
RNA: B1 RNA with C28A, U31G
DNA 1: CAATCTGAATTCCGGTCTCCC
DNA 2: TGGTGGCTACGACGGGATT
B24: UGGAGAC (DNA:RNA)
RNA: B1 RNA with G25U, C28A, C29G, C30A, U31C
DNA 1: CAATCTGAATTCCGGTCTCCC
DNA 2: TGGTGGCTACGACGGGATT
B25: GGGACUG (DNA:RNA)
RNA: B1 RNA with C28A, C30U, U31G
DNA 1: CAATCTGAATTCCGGTCTCCC
DNA 2: TGGTGGCTACGACGGGATT
B26: GGACUGU (DNA:RNA)
RNA: B1 RNA with G27A, C29U, C30G
DNA 1: CAATCTGAATTCCGGTCTCCC
DNA 2: TGGTGGCTACGACGGGATT
B27: CCUGGCU (DNA:RNA)
RNA: B1 RNA with G25C, G26C, G27U, C28G, C29G
DNA 1: CAATCTGAATTCCGGTCTCCC
DNA 2: TGGTGGCTACGACGGGATT
B28: AGGUGAU (DNA:RNA)
RNA: B1 RNA with G25A, C28U, C29G, C30A
DNA 1: CAATCTGAATTCCGGTCTCCC
DNA 2: TGGTGGCTACGACGGGATT
B29: UUCGAUU (DNA:RNA)
RNA: B17 RNA with U27C, A31U
DNA 1: CAATCTGAATTCCGGTCTCCC
DNA 2: TGGTGGCTACGACGGGATT
B30: GUUUGCU (DNA:RNA)
RNA: B1 RNA with G26U, G27U, C28U, C29G
DNA 1: CAATCTGAATTCCGGTCTCCC
DNA 2: TGGTGGCTACGACGGGATT
B31: AACGCCU (DNA:RNA)
RNA: B1 RNA with G25A, G26A, G27C, C28G
DNA 1: CAATCTGAATTCCGGTCTCCC
DNA 2: TGGTGGCTACGACGGGATT

target: T1, RBFOX1 RRM; experiment: EMSA; HiTS-Eq, 1 nM pool, 10 min; buffer printed only for the single-RNA assays: 10 mM Tris pH 7.5, 150 mM NaCl, 3.4 mM EDTA, 0.001% NP-40, 30 C; conditions: tags: His6 N-terminal (pET28a); label: 5' 32P
Outline: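 Purified RbFox RRM, wild type or mutant, was incubated for 10 min in 50 µL with 1 nM of a 5′-radiolabelled RNA pool carrying 7 randomized nucleotides, whose flanks were annealed to DNA oligonucleotides, over a series of increasing protein concentrations. Unbound RNA was resolved on 8% native PAGE, cut out, reverse-transcribed, barcoded by PCR and sequenced on an Illumina HiSeq 2500. Relative association constants were derived from changes in read counts for each RNA species versus the control reaction and normalised to the cognate motif.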

Row | Binder | binding signal
1 | B1 | 0.00615 KA relative to UGCAUGU
2 | B2 | 0.0256 KA relative to UGCAUGU
3 | B3 | 0.0176 KA relative to UGCAUGU
4 | B4 | 0.0257 KA relative to UGCAUGU
5 | B5 | 0.0377 KA relative to UGCAUGU
6 | B6 | 0.0351 KA relative to UGCAUGU
7 | B7 | 0.0409 KA relative to UGCAUGU
8 | B8 | 0.0153 KA relative to UGCAUGU
9 | B9 | 0.027 KA relative to UGCAUGU
10 | B10 | 0.000316 KA relative to UGCAUGU
11 | B11 | 0.00261 KA relative to UGCAUGU
12 | B12 | 0.0165 KA relative to UGCAUGU
13 | B13 | 0.0124 KA relative to UGCAUGU
14 | B14 | 0.00282 KA relative to UGCAUGU
15 | B15 | 0.00784 KA relative to UGCAUGU
16 | B16 | 0.000399 KA relative to UGCAUGU

Row | Binder | binding signal
17 | B17 | 0.0145 KA relative to UGCAUGU
18 | B18 | 0.0448 KA relative to UGCAUGU
19 | B19 | 0.00524 KA relative to UGCAUGU
20 | B20 | 0.0352 KA relative to UGCAUGU
21 | B21 | 0.0132 KA relative to UGCAUGU
22 | B22 | 0.0275 KA relative to UGCAUGU
23 | B23 | 0.0273 KA relative to UGCAUGU
24 | B24 | 0.007 KA relative to UGCAUGU
25 | B25 | 0.0322 KA relative to UGCAUGU
26 | B26 | 0.0223 KA relative to UGCAUGU
27 | B27 | 0.0127 KA relative to UGCAUGU
28 | B28 | 0.0113 KA relative to UGCAUGU
29 | B29 | 0.00889 KA relative to UGCAUGU
30 | B30 | 0.0286 KA relative to UGCAUGU
31 | B31 | 0.00525 KA relative to UGCAUGU
